Compound activity: PubChem BioAssay, several laboratories
Rv3671c inh = Rv3671c serine protease inhibitors, primary screen, biochemical, fluorescence polarization, M. tuberculosis H37Rv | AID 2606, 2010 | 320,000 compounds, 0.048% hits | inhibition, % at 5.96 µM | P9WHR9; in the data active = inhibition above about 38%;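 also: extracellular domain of Rv3671c used as enzyme; 0% = enzyme with DMSO and 100% = no enzyme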
Target sequence (P9WHR9 whole entry, looked up, the tested form may be a part): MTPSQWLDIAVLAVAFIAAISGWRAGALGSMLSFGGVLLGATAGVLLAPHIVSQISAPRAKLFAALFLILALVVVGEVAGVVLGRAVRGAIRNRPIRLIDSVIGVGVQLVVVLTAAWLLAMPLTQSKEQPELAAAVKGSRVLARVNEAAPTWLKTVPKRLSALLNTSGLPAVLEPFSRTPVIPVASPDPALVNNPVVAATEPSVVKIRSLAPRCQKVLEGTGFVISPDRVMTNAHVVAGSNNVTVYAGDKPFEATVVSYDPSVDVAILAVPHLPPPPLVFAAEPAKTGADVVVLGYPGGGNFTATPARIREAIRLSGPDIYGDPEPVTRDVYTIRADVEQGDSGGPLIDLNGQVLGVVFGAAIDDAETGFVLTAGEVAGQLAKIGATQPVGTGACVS
PrPC TRFRET = inhibitors of human cell surface prion protein PrPC, primary screen, cell-based, TR-FRET | Major prion protein (Homo sapiens), P04156 | TR-FRET read-out | inhibition, % at 13.8 µM | 370,000 compounds, 0.43% hits | AID 720596, 2013; in the data active = inhibition above about 24%; also: 0% = median of the test wells and 100% = reference compound wells
FadD28 FP inh = inhibitors of FadD28 bisubstrate probe binding, primary screen, biochemical, fluorescence polarization, single point. 360,000 compounds, 0.22% hits. inhibition, % at 12.5 µM. AID 588549, 2011. Mycobacterium tuberculosis FadD28 fatty-acid-AMP ligase; in the data active = inhibition above about 8.5%, passing the limit was not always enough; inconclusive = no clear call, values can overlap the other calls
SSB-PriA inh = inhibitors of Klebsiella pneumoniae PriA binding to SSB C-terminal tail, primary screen, biochemical, AlphaScreen; PriA–SSB C-terminal tail interaction (Klebsiella pneumoniae); AlphaScreen SSBct-PriA binding, biotinylated peptide; inhibition, % at 33 µM; 430,000 compounds, 0.6% hits; in the data active = inhibition mostly above about 37%, no sharp cut-off; inactive = mostly below about 20%;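 also: plate controls were negative control peptide for no effect and reference peptide for full effect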
PrP UTR inh = inhibition of PrP 5' UTR reporter expression. cell-based PrP 5' UTR mRNA reporter, plate reader. 340,000 compounds, 0.35% hits. inhibition, % (no concentration beside the values); in the data active = inhibition above about 52%; also: 0 = median of the neutral control wells
Mtb UGM inh = M. tuberculosis UGM enzyme inhibitors, primary screen, biochemical, fluorescence polarization, single point; UDP-galactopyranose mutase (Mycobacterium tuberculosis (strain ATCC 25618 / H37Rv)), …; purified UGM, fluorescence polarization probe displacement; inhibition, % at 10 µM; 320,000 compounds, 0.06% hits; AID 504406, 2011; in the data active = inhibition above about 10%, passing the limit was not always enough; inconclusive = no clear call, values can overlap the other calls
* hit, by the source's call; u = inconclusive; x = no result given; + = active, no number; ! = repeats disagree. Shown are actives, neighbours in structure and some others; about 1.2% of the full set was active somewhere.

SMILES	Rv3671c inh	PrPC TRFRET	FadD28 FP inh	SSB-PriA inh	PrP UTR inh	Mtb UGM inh
Cc1ccccc1NC(=O)COC(=O)CCc1c[nH]c2ccccc12	3	8	-2	6	-4	1
N#Cc1c(SCC(=O)Nc2nc3ccccc3s2)sc2c(O)cc(=O)[nH]c12	-33	0	12*	4	-12	6
O=[N+]([O-])c1cc([N+](=O)[O-])c2oc(-c3ccccc3)c(Br)c2c1O	x	x	26*	10	-27	x
CCn1ccnc1CNCc1cn(-c2cc(C)ccc2C)nc1-c1ccccc1	-3	1	-2	87*	-2	-1
COc1ccc(Nc2ccc3c(c2)=NC2(CCCCC2)[N+]=3[O-])cc1	-5	-25	-1	65*	-31	-1
O=C(CN1C(=O)CCC1=O)Nc1nc(-c2ccncc2)cs1	x	x	x	4	x	x
Cc1cccc(NC(N)=S)c1	0	2	1	2	4	1
CCOc1ccc(CNC(=O)[C@H]2CCc3nn(C)c(=O)cc3C2)cc1OCC	x	x	x	-13	x	x
CCc1ccc(NSc2ccccc2[N+](=O)[O-])cc1	1	-9	1	65*	-6	2
COc1ccc(OC)c(-c2nnc(NC(=O)COc3ccc(F)cc3)o2)c1	x	x	x	-9	x	x
Cc1ccc(-c2csc(NNC3=NCCCCC3)n2)cc1	x	x	x	62*	x	x
Cc1ccc([C@H](CNC(=O)NC2CCCCC2)N2CCN(C)CC2)cc1	x	x	x	1	x	x
Cn1cnc(S(=O)(=O)NCCc2csc3nc(-c4ccccc4F)nn23)c1	x	x	x	4	x	x
CCCCCCSCc1ccc(O)c2ncccc12	x	x	x	83*	x	x
Cc1ccc2nc(NNC(=O)c3ccc(S(=O)(=O)N4CCc5ccccc5C4)cc3)sc2c1	6	17	-2	95*	47	0
CN(C)CCN(C(=O)c1ccc2ccccc2c1)c1nc2c(F)cc(F)cc2s1	2	-7	-5	37*!	-11	2
CCN(Cc1ccccc1)S(=O)(=O)c1ccc(C(=O)N(CCCN(C)C)c2nc3cc(C)cc(C)c3s2)cc1	0	-12	-4	43*	-2	-1
Clc1cc2c(c3ncccc13)OCN(CCC1=CCCCC1)C2	x	x	x	95*	x	x
CCCN1CCCc2cc(CCNC(=O)C(=O)NC(C)C)ccc21	x	x	x	22	x	x
O=C(CSc1nc(-c2ccccc2)c(-c2ccccc2)[nH]1)NCc1ccco1	1	10	0	42*	-15	-1
Cc1nn(-c2ccccc2)c(Cl)c1C(=O)NCC1CCCO1 (centres undefined)	-7	6	-1	-5	9	14*
CCc1nn2c(N)c(C=C3C=Nc4ccccc43)c(=O)nc2s1	x	x	x	-1	x	x
CCN(CC(=O)Nc1c(F)cccc1F)C(=O)Cc1ccccc1	-1	2	9.7*	-6	-40	2
CC1CCN(c2ccc3c(c2)S(=O)(=O)c2cccc(C(=O)NC[C@@H]4CCCO4)c2C3=O)CC1	-17	-32	-2	1	-25	0
C#CCn1c(=NC(=O)c2ccnn2C)sc2cc(S(C)(=O)=O)ccc21	x	x	x	9	x	x
SMILES	Rv3671c inh	PrPC TRFRET	FadD28 FP inh	SSB-PriA inh	PrP UTR inh	Mtb UGM inh
O=C(O)c1cc(-c2ccco2)nc2ccc(Br)cc12	-5	4	29*!	3	0	2
O=C(COc1ccc([N+](=O)[O-])cc1)Nc1nc(-c2ccccn2)cs1	-24	0	-5	31	-5	0
Cc1ccc(C)c(NC(=S)Nc2ncccc2C)c1	7	10	-1	40*	-46	2
O=C(COc1ccc(Br)cc1)OCCOc1ccc([N+](=O)[O-])cc1	x	x	x	-3	x	x
CCc1ccc(S(=O)(=O)c2cnc(N3CCN(c4ccccc4OC)CC3)nc2N)cc1	x	x	x	-16	x	x
Cc1ccc(CNC(=O)Cc2csc(NC(=O)C3CCC(=O)N3)n2)cc1 (centres undefined)	x	x	x	2	x	x
Cc1ccc(C(N)=NOC(=O)N2c3ccccc3Sc3ccccc32)cc1	x	x	x	57*	x	x
CCN(CC)c1ccc2c(-c3ccc(S(=O)(=O)O)cc3S(=O)(=O)[O-])c3ccc(=[N+](CC)CC)cc-3oc2c1	+	x	135*	-3	3	93*
O=C1SC(SCc2ccccc2)=N/C1=C\c1ccco1	-5	3	2	6	-5	1
CC(=O)NS(=O)(=O)c1ccc(NC(=O)N[C@H]2CC(=O)N(c3ccc4c(c3)OCCO4)C2)cc1	x	x	x	-6	x	x
Oc1c(Cl)cc(CN2CCOCC2)c2cccnc12	7	5	-2	115*	-7	2
COc1ccc(-c2nc3ccc(C)cn3c2Cc2cccc(F)c2)cc1OC	x	-9	-11	x	x	x
Cc1ccccc1C(=O)NC1CCN(Cc2ccccc2)CC1	-3	-5	-1	5	-6	0
CCc1cccc(C)c1NC(=O)CSc1nccn1-c1ccc(C(=O)NCc2ccc(C)o2)cc1	x	x	x	24	x	x
c1ccc(-c2nnc(NC3=NCCC3)o2)cc1	4	-3	2	-9	-16	1
CC(=O)Nc1cc2ccccc2oc1=O	-8	-2	-3	-5	-9	0
O=C(CSc1nccn1-c1cccc(Cl)c1)N1CCc2ccccc21	x	x	x	44*	x	x
Cc1cc(N)n(-c2nc3c(c(=O)[nH]2)CCCC3)n1	x	x	x	93*	x	x
Cc1ccc(S(=O)(=O)Nc2ccc(O)c3ncccc23)cc1	7	2	-1	46*!	-18	0
O=C(Nc1cccc(Cl)c1Cl)C1COCC(=O)N1Cc1cccs1 (centres undefined)	x	x	x	-4	x	x
O=S(=O)(O)c1cccc2c(N=Nc3ccc(O)c4ncccc34)cccc12	27	x	28*	62*	-11	1
CCOc1ccc(S(=O)(=O)N=C(Nc2ccc(OC)cc2)c2ccccc2)cc1	x	x	x	2	x	x
N#CCCn1c2ccc(I)cc2c2cc(I)ccc21	x	x	x	-4	x	x
Cn1cc(C=C(C#N)C#N)c2ccccc21	2	3	-5	-6	-27	u
CCCN1CCCc2cc(CCNS(=O)(=O)CC(C)C)ccc21	x	x	x	74*	x	x
SMILES	Rv3671c inh	PrPC TRFRET	FadD28 FP inh	SSB-PriA inh	PrP UTR inh	Mtb UGM inh
CCn1c(CSc2nnc3ccccn23)nc2cc(C(=O)O)ccc21	27	-5	13*	1	-28	6
Oc1ccc(CCc2c(F)cccc2F)c2cccnc12	x	4	x	x	x	x
S=C(NCc1ccccn1)NN=Cc1ccccn1	x	8	-1	61*	10	x
Cc1cc(C(=O)CSc2ccc(F)cc2)cc(C)c1OC(=S)N(C)C	1	7	-1	-20	68*	-1
COc1cccc2c(N)c(C(=O)N3CCCC3)oc12	x	x	x	-18	x	x
Cc1cc(C(=O)OCC(=O)Nc2c(Cl)cccc2Cl)c(C)o1	2	-4	1	-4	-22	10*
Nc1ccc(N(c2ccccc2)c2ccc(N)cc2)cc1	-4	-7	0	42*	-20	-1
